Bioassay records deposited in PubChem BioAssay by several laboratories.
Compounds with a hit are over-represented: about 3.7% of the library has one in this group of screens.
BoNT A protease: BoNT A light chain protease inhibition; multiplex microsphere protease substrate cleavage, flow cytometry; inhibition, % at 10 µM; 360,000 tested, 0.17% active; note: plate controls were buffer without enzyme for full effect and enzyme alone for no effect
MazF activator: MazEF (E. coli) toxin RNase activation | FAM/BHQ RNA-DNA oligo cleavage fluorescence, 5 h | activation, % at 20 µM | 350,000 tested, 0.32% active; in the data active = activation above about 50%
BoNT-F LC inh: inhibitors of Botulinum neurotoxin F light chain protease | inhibition, % at 10 µM | 360,000 tested, 0.22% active | Multiplex microsphere protease cleavage assay, flow cytometry; in the data active = inhibition above about 35%, passing the limit was not always enough; inconclusive = no clear call, values can overlap the other calls; note: plate controls were buffer without enzyme for full effect and enzyme alone for no effect
Anthrax LF prot: anthrax lethal factor protease inhibition | 360,000 tested, 0.12% active | P15917 | inhibition, % at 10 µM | multiplex microsphere protease cleavage assay, LF | AID 588501; note: plate controls were buffer without enzyme for full effect and enzyme alone for no effect
Target sequence (P15917 whole entry, looked up): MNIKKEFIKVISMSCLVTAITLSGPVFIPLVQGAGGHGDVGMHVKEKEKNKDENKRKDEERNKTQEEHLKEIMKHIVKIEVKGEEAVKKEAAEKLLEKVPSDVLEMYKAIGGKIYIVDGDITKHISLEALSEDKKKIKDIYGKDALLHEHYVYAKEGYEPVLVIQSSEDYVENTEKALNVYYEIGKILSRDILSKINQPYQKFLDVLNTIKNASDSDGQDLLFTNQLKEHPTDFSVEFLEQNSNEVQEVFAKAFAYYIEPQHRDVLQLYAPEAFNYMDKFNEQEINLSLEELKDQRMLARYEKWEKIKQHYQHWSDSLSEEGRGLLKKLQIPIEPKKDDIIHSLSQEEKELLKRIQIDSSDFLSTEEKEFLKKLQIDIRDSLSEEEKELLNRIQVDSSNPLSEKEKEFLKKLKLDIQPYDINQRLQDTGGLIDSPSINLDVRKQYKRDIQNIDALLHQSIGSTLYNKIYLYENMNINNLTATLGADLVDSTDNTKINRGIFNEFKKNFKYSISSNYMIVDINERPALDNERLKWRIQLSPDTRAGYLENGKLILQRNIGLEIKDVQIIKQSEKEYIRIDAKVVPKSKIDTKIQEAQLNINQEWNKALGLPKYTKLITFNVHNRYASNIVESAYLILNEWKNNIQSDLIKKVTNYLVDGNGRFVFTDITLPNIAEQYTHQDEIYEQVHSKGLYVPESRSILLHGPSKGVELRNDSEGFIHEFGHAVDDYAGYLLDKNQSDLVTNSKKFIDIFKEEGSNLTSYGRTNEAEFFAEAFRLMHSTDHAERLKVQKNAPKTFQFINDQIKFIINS
Bead autofluor: compound fluorescence in toxin protease inhibitor counterscreen; compound autofluorescence counterscreen, microsphere flow cytometry; active compounds read high; fluorescence intensity (no concentration beside the values); 360,000 tested, 3.1% active; AID 624483; in the data active = fluorescence intensity above about 16000; inconclusive = no clear call, values can overlap the other calls
Numbers without * were called inactive; ? = inconclusive; . = no result given; + = active, no number. Cut-off read from the data, not from the text of the source, unless noted: active = inhibition above about 30%; inconclusive = no clear call, values can overlap the other calls; inactive = below that.

SMILES	BoNT A protease	MazF activator	BoNT-F LC inh	Anthrax LF prot	Bead autofluor
O=C(Cc1ccc(F)cc1)Nc1nccs1	1.4	8.8	41.9*	15.4	2990
O=C1CN(C(=O)c2ccccc2Cl)c2ccccc2N1	1.9	5.0	44.1*	3.1	2983
COC(=O)c1c(NC(=O)CCCC(=O)O)sc2c1CCC2	-0.7	-1.7	0.7	-0.3	22669*
CCc1nc2cc(Cl)c(Cl)cc2[nH]1	?	-11.8	1.3	-0.8	23720*
O=C(c1cc(-c2ccccc2)nc2ccccc12)N1CCC2(CC1)OCCO2	-1.3	-7.0	-2.1	-0.2	23724*
O=C(c1cnc(-c2ccc(Cl)cc2)s1)c1ccc(Cl)cc1Cl	2.0	1.0	-2.1	3.4	16515*
COc1ccc2oc(C(=O)OCC(=O)Nc3cc(S(=O)(=O)N4CCOCC4)ccc3C)c(C)c2c1	0.5	61.0*	-7.0	3.1	?
COc1cc(/C=C2/C(=N)N3C=CSC3=NC2=O)ccc1OCCCOc1c(C)cccc1C	1.8	0.1	-15.1	-1.4	7192
CCn1nc(NC(=O)c2ccncc2)c2cc3cc(C)ccc3nc21	2.0	-2.8	?	-1.5	4495
Nc1cc2c(cc1Cl)-c1ccc(Cl)cc1C2=O	-0.2	4.5	-12.1	-9.1	2805
CCOC(=O)Nc1cccc(Cl)c1C	-0.2	2.2	-0.9	1.0	4245
CC(=O)COc1ccc2c(C)c(C)c(=O)oc2c1	0.2	-8.5	-14.2	-0.7	3591
COc1cccc(NS(=O)(=O)c2c(C)cc(C)cc2C)c1	-0.8	1.5	-1.7	-0.8	20856*
Cc1c(Br)cc(C(=O)NC2CCCCC2)c(C)c1C	?	6.7	-1.7	0.2	23067*
C(=N\n1cnnc1)/c1ccc(OCc2ccccc2)cc1	1.2	-1.6	5.5	0.1	9724
CCCOc1ccccc1N1C(=O)CC(N2CCOCC2)C1=O (stereo unspecified)	-0.5	-1.5	-4.1	-2.7	23760*
COC(=O)C1C(=O)/C(=C(/C)N2CCCC2)C(=O)CC1(C)C (stereo unspecified)	?	6.0	-1.3	-0.1	23073*
Cc1cc(C)c2c(n1)nn1c(NCCN3CCOCC3)cc(C)nc21	0.2	2.6	3.8	0.1	23370*
O=C(NCc1ccccn1)c1ccc(NS(=O)(=O)c2cccc(Cl)c2)cc1	2.0	2.8	-5.3	0.3	5897
O=C(c1ccco1)c1cn(Cc2ccccc2)c2ccccc12	-0.5	9.9	-4.3	-1.2	3291
COc1ccc(C(=O)O/N=C(\C)c2nccs2)cc1	0.4	-3.7	0.9	0.0	3208
COc1ccc(OC)c(N(CC(=O)Nc2ccccc2C(=O)NCc2ccco2)S(C)(=O)=O)c1	-1.2	2.3	1.6	-3.9	8017
COc1cccc(CNCC(O)(c2ccc(Cl)cc2)c2ccc(Cl)cc2)c1	-0.3	-6.7	-12.2	-3.3	23322*
COc1ccc(C(=O)CSc2nnc(COc3ccc(C#N)cc3)n2-c2ccccc2)cc1	-1.5	1.4	9.3	4.4	4368
Cc1ccc(C)c(NC(=O)CCC(=O)OC(C(=O)c2ccccc2)c2ccccc2)c1 (stereo unspecified)	2.2	12.1	2.6	2.3	15572
SMILES	BoNT A protease	MazF activator	BoNT-F LC inh	Anthrax LF prot	Bead autofluor
CC(=O)N1N=C(N)SC1(C)C	-0.2	4.5	2.9	-4.2	4187
Cc1occc1-c1nnc(SCc2nc3ccccc3c(=O)n2CC#N)n1C	-0.1	11.2	-4.7	-1.4	23590*
Cc1noc(C)c1COc1ccc(CC(=O)NCCc2ccccc2)cc1	0.4	12.0	8.4	-5.3	8573
NS(=O)(=O)c1ccc(CCNC(=O)c2cccc(S(=O)(=O)N3CCc4ccccc43)c2)cc1	0.4	8.5	10.2	3.4	3842
C=CCn1c(O)c(C(CC)=NCc2cccnc2)c(=O)[nH]c1=O	.	5.8	.	.	.
C(=N\n1cnnc1)/c1ccc(-c2ccccc2)cc1	-0.8	-7.7	0.1	-7.8	3094
Cc1nc(NC(=O)COC(=O)CCS(=O)(=O)c2ccccc2Cl)c(Cl)cc1Cl	?	-8.0	-1.2	1.7	20461*
O=c1[nH]nc(CNc2ccc(C(F)(F)F)cc2)c2ccccc12	-0.3	1.2	-2.9	-1.5	2002
O=c1c2ccccc2nc(CN2CCCCCC2)n1-c1ccc(F)cc1	3.2	17.0	-6.8	-0.5	24642*
COc1ccc(Cc2c(-c3ccc(C#N)cc3)nc3c(Cl)cc(C(F)(F)F)cn23)c(C)c1	1.4	.	-8.9	2.9	5657
Cc1ccc(NC(=O)N2CCCC2C(=O)NCCC2=CCCCC2)cc1 (stereo unspecified)	?	-0.3	5.7	-9.5	18611*
Cc1ccc(C)c(S(=O)(=O)N2CCN(C(=O)[C@@H]3CCCN3C(=O)c3cccs3)CC2)c1	-0.6	6.4	-5.5	4.0	4042
O=C(O)Cn1cc(C(=O)c2ccccc2)c2ccccc21	9.0	-4.2	10.4	2.2	18398*
COc1cccc(NS(=O)(=O)c2ccc(NC(C)=O)cc2)c1	?	2.8	0.9	1.6	23977*
CC1CCCC(N2CCN(S(=O)(=O)c3ccccc3)CC2)C1 (stereo unspecified)	-1.7	-0.6	16.8	-4.8	3675
CCCC(=O)Nc1ccc2c(c1)nc(CCN1CCC(C)CC1)n2C	-0.3	2.6	-3.4	4.2	3986
CCCCOC(=O)Nc1cccc(C(C)=O)c1	0.1	1.2	-1.8	-3.4	16653*
c1ccc(-c2nc(-c3ccco3)cs2)nc1	0.8	5.1	1.2	0.7	22107*
CCn1c(SCC(=O)Nc2cc(Cl)ccc2OC)nnc1C1CC1	-0.6	3.4	-4.5	4.2	3494
CC(C)Sc1nnc([C@@H](N)Cc2ccccc2)o1	0.4	0.9	-0.5	2.1	16323*
Cn1c(CNC(=O)c2ccco2)nnc1SCC(=O)Nc1ccc(Br)cc1F	-1.0	3.9	-15.9	-0.5	2580
Cc1cc2cc(C=C(C#N)C#N)c(Cl)nc2cc1C	0.0	53.2*	1.3	-0.8	2089
CCc1ccc(/C=N\n2cnnc2)cc1	5.6	6.1	45.4*	?	3657
CN(C(=O)COC(=O)CCC1CCCCC1)c1c(N)n(Cc2ccccc2)c(=O)[nH]c1=O	0.9	-3.6	0.8	-0.8	5554
O=S(=O)(N/N=C/c1ccc2c(c1)OCCO2)c1ccccc1	-0.1	-19.0	0.7	-0.8	22257*
SMILES	BoNT A protease	MazF activator	BoNT-F LC inh	Anthrax LF prot	Bead autofluor
N#C/C(=C\c1ccc([N+](=O)[O-])cc1)c1nc(C2CC2)cs1	21.0	338.3*	-1.9	7.3	2303
FC(F)(F)c1ccccc1CN1CCN(Cc2ccccc2)CC1	-0.3	3.7	-6.6	-7.5	5772
CC(=O)OCCCN1C(=O)c2ccc(Br)cc2C1=O	?	11.4	1.1	-9.5	22144*
COc1ccc(OC)c(N/C(C)=C/C(=O)c2ccc(C)o2)c1	?	2.4	-7.4	-1.2	20443*
O=C(O)c1cc(N/N=C/c2ccc3c(c2)OCCO3)ccc1Cl	1.6	-8.4	37.8*	0.6	2521
O=c1nc(N(c2ccccc2)c2ccccc2)[nH]c(=O)[nH]1	?	7.1	-3.2	-0.8	20223*
